From PubChem BioAssay (NCATS) come the findings set out here.

Records with an inconclusive call do not appear. Calls of active or inactive are those of the source. Calls follow the shape of the dose curve; as a rule, active = well fitted activation curve with a large enough effect; inconclusive = small, poorly fitted or top-dose-only effect; inactive = flat fitted curve, though single readings scatter.

A short description of the assay: Cellular Toxicity (caspase-3) H-4-II-E (AID 663).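 Also: cells exposed to compound for 16 hr before readout.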 As to conditions: H-4-II-E rat hepatoma, scaled: DMSO 0%, 100 µM tamoxifen 100%; series mostly up to 92.2 µM; caspase-3 activation: at the top concentration. The gist of the method: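 Apoptosis induction is scored as increased luminescence from caspase 3/7 substrate cleavage in rat hepatoma H-4-II-E cells exposed to compound for 16 hr. Activity is scaled between DMSO and 100 uM tamoxifen.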
As for `ClC(Cl)(Cl)Cl`, the compound was classed as inactive.

Take `O=[N+]([O-])c1ccc(F)c([N+](=O)[O-])c1`: the “caspase-3 activation” value is 7.29% (inactive). With `O=C(O)C(Cl)(Cl)Cl`, the result was inactive.

`CCCCCCCCOC(=O)c1ccccc1C(=O)OCCCCCCCC`: the “caspase-3 activation” value is -0.737% (inactive). For the compound `CCCCCl`, the “caspase-3 activation” value is 2.77% (inactive). Turning to `O=Cc1ccco1`, the “caspase-3 activation” value was 0.221% (inactive). The same measure, in the same setting: the result for `O=[N+]([O-])c1ccccc1` reads 0.533% (inactive). Same read-out and setting: then `O=CC=O`, with 0.18% (inactive); and `Clc1ccccc1Cl`, with 1.24% (inactive). As to `C[C@H]1CC[C@@H]2[C@@H](C)[C@H]3[C@H](C[C@H]4[C@@H]5CC=C6CC(O[C@@H]7O[C@H](CO)[C@H](O)[C@H](O[C@@H]8O[C@H](CO)[C@@H](O)[C@H](O)[C@H]8O)[C@H]7O[C@H]7O[C@@H](C)[C@H](O)[C@@H](O)[C@H]7O)CC[C@]6(C)[C@H]5CC[C@]34C)N2C1` (some centres undefined), the “caspase-3 activation” value was -0.247% (inactive).

As to `S=C=S`, the “caspase-3 activation” value is 1.38% (inactive). Still for that read-out and setting: the result for `ClCC1CO1` (centres undefined) reads -0.0505% (inactive). As for `Oc1cc(Cl)c(Cl)cc1Cl`, the “caspase-3 activation” value is 4.23% (inactive). Still for that read-out and setting: then `COC1=CC(=O)O[C@@H](/C=C/c2ccccc2)C1`, with -0.394% (inactive).
